Test results published in PubChem BioAssay (NCATS).
Values without a mark were called inactive. Inconclusive results are not listed. Calls of active or inactive are those of the source. Unless noted, calls follow the shape of the dose curve; as a rule, active = well fitted curve in the direction sought with a large enough effect; inconclusive = small, poorly fitted or top-dose-only effect, or another doubt; inactive = no such curve, though single readings can be large; an effect the other way counts as inactive or inconclusive.

Experiment: qHTS of Nrf2 Activators: LOPAC Validation (AID 624149); also: 0% is about no effect
Details: Nrf2/ARE reporter cell assay; series mostly up to 46.1 µM; activation: at the top concentration
How it was run: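 Cells (AREc32_Fluc) are plated at 1000 per well in OPTI-MEM containing 5% FBS and left overnight. Compounds are pinned in and incubated 24 hr at 37 deg C, and firefly luciferase is detected with Steady-Glo.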
With `CC(C)NCC(O)c1ccc(NS(C)(=O)=O)cc1` (stereo unspecified) the “activation” value was -2.53%. In the case of `COc1cc2nc(N3CCCN(C)CC3)nc(NC3CCN(Cc4ccccc4)CC3)c2cc1OC`, the “activation” value is reported as 8.33%. For `CC1=C(C(=O)O)N2C(=O)[C@@H](NC(=O)C(N)c3ccccc3)[C@H]2SC1` (stereo partly specified), the “activation” value was -1.93%. For `CCN(CC)CCn1c(=O)c(Cc2ccc(OC)cc2)nc2ccccc21`, the “activation” value was -1.34%. For `CCN(CC)CC#CCOC(=O)C(O)(c1ccccc1)C1CCCCC1` (stereo unspecified), the “activation” value was -0.523%. With `NC(=O)c1cccc(N)c1` the “activation” value was -0.709%. For `Cc1ccc(S(=O)(=O)N[C@@H](Cc2ccccc2)C(=O)CCl)cc1`, the “activation” value was -1.81%. For `NC(=O)c1ccc2[nH]ccc2c1`, the “activation” value was -0.453%. For `CC(=O)[C@H]1CC[C@H]2[C@@H]3CCC4=CC(=O)CC[C@]4(C)[C@H]3CC[C@]12C`, the “activation” value was -2.24%. In the case of `COc1cc2ncnc(Nc3cccc(Cl)c3)c2cc1OC`, the “activation” value is reported as -1.23%. In the case of `O=C(O)C1CCCN(CCC=C(c2ccccc2)c2ccccc2)C1` (stereo unspecified), the “activation” value is reported as -0.919%. In the case of `CCN1CCCC1CNC(=O)c1cc(S(N)(=O)=O)ccc1OC` (stereo unspecified), the “activation” value is reported as -0.283%. For `Nc1nc(N)c2nc(CNc3ccc(C(=O)NC(CCC(=O)O)C(=O)O)cc3)cnc2n1` (stereo unspecified), the “activation” value was -2.24%. For `N[C@@H](Cc1ccc(O)c(O)c1)C(=O)O`, the “activation” value was -2.28%. In the case of `OCc1ccc(-c2nn(Cc3ccccc3)c3ccccc23)o1`, the “activation” value is reported as 6.9%. In the case of `CCCCS(=N)(=O)CCC(N)C(=O)O` (stereo unspecified), the “activation” value is reported as -0.053%. For `CC1CC2C3CCC4=CC(=O)C=C[C@]4(C)[C@@]3(F)[C@@H](O)C[C@]2(C)[C@@]1(O)C(=O)CO` (stereo partly specified), the “activation” value was -1.74%.

Experiment: HTS Assay for Allosteric Antagonists of the Human D2 Dopamine Receptor: Hit Validation in HTRF (AID 624455); also: potency is read from the fitted curve at half-maximal effect;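 also: stable D1 dopamine receptor cell line scored for blocking the D1 response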; as to activity, negative = inhibition: % is scaled to controls: 0 for no effect and ±100 for the full control effect
Details: Cells stably expressing D1 dopamine receptor, inhibition mode; series mostly up to 46.1 µM; activity, negative = inhibition: at the top concentration
How it was run: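 Inhibition of the D1-mediated response is measured by HTRF in cells that stably express the D1 dopamine receptor. Compounds reaching this step are hits from calcium-flux antagonism testing at EC80 dopamine in inducible Hek293 Trex D2 cells.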
With `CC(C)NCC(O)c1ccc(NS(C)(=O)=O)cc1` (stereo unspecified) the “activity, negative = inhibition” value was -4.05%. In the case of `COc1cc2nc(N3CCCN(C)CC3)nc(NC3CCN(Cc4ccccc4)CC3)c2cc1OC`, the “activity, negative = inhibition” value is reported as 10.8%. With `CCN(CC)CCn1c(=O)c(Cc2ccc(OC)cc2)nc2ccccc21` the “activity, negative = inhibition” value was 6.5%. In the case of `CCN(CC)CC#CCOC(=O)C(O)(c1ccccc1)C1CCCCC1` (stereo unspecified), the “activity, negative = inhibition” value is reported as 2.7%. With `NC(=O)c1cccc(N)c1` the “activity, negative = inhibition” value was -12.1%. In the case of `Cc1ccc(S(=O)(=O)N[C@@H](Cc2ccccc2)C(=O)CCl)cc1`, the “activity, negative = inhibition” value is reported as 5.51%. With `NC(=O)c1ccc2[nH]ccc2c1` the “activity, negative = inhibition” value was 17.3%. For `CC(=O)[C@H]1CC[C@H]2[C@@H]3CCC4=CC(=O)CC[C@]4(C)[C@H]3CC[C@]12C`, the “activity, negative = inhibition” value was 3.75%. With `COc1cc2ncnc(Nc3cccc(Cl)c3)c2cc1OC` the “activity, negative = inhibition” value was 1.4%. With `O=C(O)C1CCCN(CCC=C(c2ccccc2)c2ccccc2)C1` (stereo unspecified) the “activity, negative = inhibition” value was 34.4%. With `CCN1CCCC1CNC(=O)c1cc(S(N)(=O)=O)ccc1OC` (stereo unspecified) the “activity, negative = inhibition” value was 9.55%. For `Nc1nc(N)c2nc(CNc3ccc(C(=O)NC(CCC(=O)O)C(=O)O)cc3)cnc2n1` (stereo unspecified), the “activity, negative = inhibition” value was -11.1%. In the case of `N[C@@H](Cc1ccc(O)c(O)c1)C(=O)O`, the Potency is reported as 8.2 µM (active). In the case of `OCc1ccc(-c2nn(Cc3ccccc3)c3ccccc23)o1`, the “activity, negative = inhibition” value is reported as 2.42%. In the case of `CCCCS(=N)(=O)CCC(N)C(=O)O` (stereo unspecified), the “activity, negative = inhibition” value is reported as 4.92%. For `CC1CC2C3CCC4=CC(=O)C=C[C@]4(C)[C@@]3(F)[C@@H](O)C[C@]2(C)[C@@]1(O)C(=O)CO` (stereo partly specified), the “activity, negative = inhibition” value was -3.05%.

Experiment: Cytotoxicity counterscreen for NFkB agonists and antagonists (AID 624476);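 also: cells exposed to compound for 48 hours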; also: potency is read from the fitted curve at half-maximal effect; as to activity change, negative = cytotoxicity: % is scaled to controls: 0 for no effect and ±100 for the full control effect
Details: NFkB reporter cell line viability counterscreen; series mostly up to 46.1 µM; activity change, negative = cytotoxicity: at the top concentration
In the case of `CCN(CC)CCn1c(=O)c(Cc2ccc(OC)cc2)nc2ccccc21`, the “activity change, negative = cytotoxicity” value is reported as 1.98%. With `CC(C)C[C@H](NC(=O)[C@H](CCc1ccccc1)NC(=O)CN1CCOCC1)C(=O)N[C@@H](Cc1ccccc1)C(=O)N[C@@H](CC(C)C)C(=O)[C@@]1(C)CO1` the Potency was 0.148 µM (active). With `COc1cc2c(Nc3ccc(Br)cc3F)ncnc2cc1OCC1CCN(C)CC1` the Potency was 26.4 µM (active). In the case of `CNC(=O)c1cc(Oc2ccc(NC(=O)Nc3ccc(Cl)c(C(F)(F)F)c3)cc2)ccn1`, the Potency is reported as 18.7 µM (active).

Experiment: qHTS Assay for Identification of Small Molecule Agonists for NFkB Signaling Pathway. (AID 624478); also: 0% is about no effect
Details: NFkB pathway reporter cell assay, agonist mode, cells co-stimulated with 10 pM TNF alpha; series mostly up to 46.1 µM; activation: at the top concentration
How it was run: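 Activators were sought in reporter cells stimulated at the TNF alpha EC50 (10 pM final). Compound and cytokine were co-incubated 5 hours at 37 C before beta-lactamase substrate detection by dual-emission fluorescence.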
With `COc1cc2nc(N3CCCN(C)CC3)nc(NC3CCN(Cc4ccccc4)CC3)c2cc1OC` the “activation” value was 9.85%. In the case of `CCN(CC)CCn1c(=O)c(Cc2ccc(OC)cc2)nc2ccccc21`, the “activation” value is reported as 3.17%. With `CC(C)C[C@H](NC(=O)[C@H](CCc1ccccc1)NC(=O)CN1CCOCC1)C(=O)N[C@@H](Cc1ccccc1)C(=O)N[C@@H](CC(C)C)C(=O)[C@@]1(C)CO1` the “activation” value was -2.8%. In the case of `COc1cc2c(Nc3ccc(Br)cc3F)ncnc2cc1OCC1CCN(C)CC1`, the “activation” value is reported as 0.477%. For `CNC(=O)c1cc(Oc2ccc(NC(=O)Nc3ccc(Cl)c(C(F)(F)F)c3)cc2)ccn1`, the “activation” value was 3.51%. In the case of `Cc1c(-c2ccc(O)cc2)n(Cc2ccc(OCCN3CCCCCC3)cc2)c2ccc(O)cc12`, the “activation” value is reported as 5.92%. In the case of `COc1cc([C@@H]2c3cc4c(cc3[C@H](O)[C@H]3COC(=O)[C@H]23)OCO4)cc(OC)c1OC`, the “activation” value is reported as -0.38%. With `NC1(c2ccc(-c3nc4ccn5c(=O)[nH]nc5c4cc3-c3ccccc3)cc2)CCC1` the “activation” value was 3.68%.

Experiment: qHTS Assay for Identification of Small Molecule Antagonists for NFkB Signaling Pathway. (AID 624479; calls by dose curve; also: potency is read from the fitted curve at half-maximal effect; as to activity change, negative = inhibition: % is scaled to controls: 0 for no effect and ±100 for the full control effect)
Details: NFkB pathway reporter cell assay, antagonist mode; series mostly up to 38.3 µM; activity change, negative = inhibition: at the top concentration
With `COc1cc2nc(N3CCCN(C)CC3)nc(NC3CCN(Cc4ccccc4)CC3)c2cc1OC` the Potency was 23.7 µM (active). For `CCN(CC)CCn1c(=O)c(Cc2ccc(OC)cc2)nc2ccccc21`, the “activity change, negative = inhibition” value was -17.9%. For `CC(C)C[C@H](NC(=O)[C@H](CCc1ccccc1)NC(=O)CN1CCOCC1)C(=O)N[C@@H](Cc1ccccc1)C(=O)N[C@@H](CC(C)C)C(=O)[C@@]1(C)CO1`, the Potency was 0.0033 µM (active). In the case of `CNC(=O)c1cc(Oc2ccc(NC(=O)Nc3ccc(Cl)c(C(F)(F)F)c3)cc2)ccn1`, the Potency is reported as 9.43 µM (active). For `Cc1c(-c2ccc(O)cc2)n(Cc2ccc(OCCN3CCCCCC3)cc2)c2ccc(O)cc12`, the “activity change, negative = inhibition” value was 19.3%. For `COc1cc([C@@H]2c3cc4c(cc3[C@H](O)[C@H]3COC(=O)[C@H]23)OCO4)cc(OC)c1OC`, the “activity change, negative = inhibition” value was -17.3%.
